ID4 binder: binds human ID4 protein on microarray; P47928; 1.2% of 31,000 active; calls only; small molecule microarray, Flag-ID4 binding, fluorescence F/B; AID 624137; call rule not given here;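 also: a binder raises fluorescence above local background on the spot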
Target sequence (P47928 whole entry, looked up): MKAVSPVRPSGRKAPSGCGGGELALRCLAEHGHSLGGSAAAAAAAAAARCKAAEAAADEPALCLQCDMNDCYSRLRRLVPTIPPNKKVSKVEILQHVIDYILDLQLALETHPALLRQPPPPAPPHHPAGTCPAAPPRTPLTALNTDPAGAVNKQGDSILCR
Calls only; – = inactive; + = active, no number. The full list was thinned out, with hits kept by preference.

SMILES	ID4 binder
O=C(CSc1ncnc2sc3c(c12)CCC3)Nc1cccc(-c2nc3ccccc3s2)c1	–
NC(=O)COc1ccc(NC(=O)c2cccnc2)cc1	–
O=C(Nc1sc2c(c1C(=O)NCc1cccnc1)CCCC2)c1cccs1	–
O=C(NCc1ccc(F)cc1)[C@H]1C[C@H]2C(=O)N3CCC[C@H]3C(=O)N2[C@H]1c1cccc(OCCO)c1	+
C[C@H](CO)N1C[C@H](C)[C@H](CN(C)Cc2ccccc2)OCCCC[C@H](C)Oc2ccc(NS(=O)(=O)c3cccs3)cc2C1=O	–
Cc1ccc(NC(=O)CSc2nccc(C)n2)cc1	–
COc1ccc(NC(=O)Nc2cccc3c2O[C@@H](CN(C)S(=O)(=O)c2ccc(Cl)cc2)[C@@H](C)CN([C@@H](C)CO)C3=O)cc1	–
COc1ccc(NC(=O)CSc2ccccn2)cc1Cl	–
NCCCCCCNC(=O)[C@H]1C[C@H]2C(=O)N[C@@H](Cc3ccccc3)C(=O)N2[C@H]1c1cccc(OCCO)c1	+
C[C@@H]1CCCCO[C@H](CN(C)Cc2ccccc2)[C@@H](C)CN([C@@H](C)CO)C(=O)c2cc(NS(=O)(=O)c3ccccc3)ccc2O1	–
COc1cc(OC)c(-c2c(OC)cc(OC)cc2OC)c(OC)c1	–
Cc1ccc(-c2nn(C)c(=O)c3ccccc23)cc1CNC(=O)CN1CCOCC1	–
O=C(O)c1cc(NC(=O)C2CC=CCC2C(=O)O)ccc1Cl (stereo not given)	+
COc1ccc(NC(=O)c2ccc(OC(C)C(=O)Nc3ccccc3C(F)(F)F)cc2)cc1Cl (stereo not given)	–
Cc1cc(=O)oc2cc(NC(=S)NCc3cccnc3)ccc12	+
COc1cccc(S(=O)(=O)N2CCCC2C(=O)O)c1 (stereo not given)	–
O=C1C(=O)N(Cc2ccco2)C(c2cccc(Cl)c2)C1C(=O)c1ccco1 (stereo not given)	–
Cc1ccc(-c2nn(C)c(=O)c3ccccc23)cc1S(=O)(=O)N1CCN(CCO)CC1	+
O=C(COc1ccccc1Br)NCc1cccnc1	–
CCOC(=O)c1c(NC(=S)NC(=O)c2ccc(OC)c([N+](=O)[O-])c2)sc2c1CCC2	–
O=[N+]([O-])c1ccccc1S(=O)(=O)N1CCN(Cc2cccc(OCCO)c2)CC1	–
CC(=O)c1ccc(NC(=O)CSc2nc(C)cc(C)c2C#N)cc1	–
Cc1ccc(N(CC(=O)Nc2cccc3ccccc23)S(C)(=O)=O)cc1Cl	–
COc1ccc(-c2cc(=O)[nH]c(SCC(=O)Nc3cccc(Cl)c3C)n2)cc1	–
Cn1c(SCC(=O)Nc2c(F)cc(F)cc2Br)nnc1-c1ccco1	+
SMILES	ID4 binder
O=C(Cn1c2ccccc2n2nc(-c3ccccc3)nc12)c1cccs1	–
C[C@H]1CCCCO[C@@H](CN(C)Cc2ccc(C(=O)O)cc2)[C@@H](C)CN([C@@H](C)CO)C(=O)c2cc(NS(=O)(=O)c3ccccc3)ccc2O1	+
COC(=O)c1cc(NC(=O)CC2Sc3ccccc3NC2=O)cc(C(=O)OC)c1 (stereo not given)	–
CS(=O)(=O)N(CC(=O)Nc1cccnc1)c1cccc(F)c1	–
O=C(CSc1nc(-c2ccccc2)c(-c2ccccc2)[nH]1)Nc1ccccc1Cl	–
O=C(Cn1c(=O)oc2ccccc21)Nc1ccc(C(=O)O)cc1	–
O=C(NCc1ccc(F)cc1)[C@H]1C[C@H]2C(=O)NCC(=O)N2[C@H]1c1cccc(OCCO)c1	–
Cc1cc(Cl)c(S(=O)(=O)Nc2cccnc2)cc1OCC(N)=O	–
CCN1CCN(c2oc(COc3ccccc3C)nc2C#N)CC1	–
Cc1ccc2c(C(=O)Nc3sc4c(c3C(N)=O)CCCCC4)cc(-c3ccccn3)nc2c1C	+
NC(=O)CN(c1ccccc1)S(=O)(=O)c1ccc(F)cc1	–
COc1ccc([N+](=O)[O-])cc1NC(=O)c1ccccc1N(C)S(=O)(=O)c1ccc(C)cc1	–
Cc1cc(C)c(S(=O)(=O)N(CC(=O)Nc2ccc(C(N)=O)cc2)C2CCCCC2)c(C)c1	–
C[C@H](CO)N1C[C@H](C)[C@H](CN(C)C(=O)Nc2ccccc2)Oc2c(NC(=O)c3nc4ccccc4s3)cccc2C1=O	–
COc1ccc(NC(=S)NCc2cccnc2)cc1OC	–
Cc1ccccc1OCC(=O)Nc1ccc(O)cc1C(=O)O	–
C[C@@H]1CN([C@H](C)CO)C(=O)c2cccc(NC(=O)c3nc4ccccc4s3)c2O[C@H]1CN(C)C(=O)Nc1cccc2ccccc12	+
O=C(O)C[C@H]1C[C@@H]2c3cc(NC(=O)CC4CC4)ccc3O[C@@H]2[C@@H](CO)O1	–
O=C(Cc1ccccc1[N+](=O)[O-])Nc1ccc(S(=O)(=O)N2CCCCC2)cc1	–
C[C@H]1CCCCO[C@@H](CN(C)C(=O)c2ccncc2)[C@@H](C)CN([C@@H](C)CO)C(=O)c2cc(NS(=O)(=O)c3ccccc3)ccc2O1	+
CCCC(=O)N(CCc1c[nH]c2ccccc12)[C@@H]1CC(C(=O)NCCO)=C[C@H](Oc2c(I)cc(CO)cc2OC)[C@H]1O	+
O=C(NCc1ccc(F)cc1)[C@@H]1C[C@@H]2C(=O)N3CCC[C@H]3C(=O)N2[C@@H]1c1cccc(OCCO)c1	–
COC(=O)c1cc(OC)c(OC)cc1NC(=O)C(C)Oc1ccc(OC)cc1 (stereo not given)	–
O=C(CS)NCCCCCCNC(=O)[C@@H]1C[C@@H]2C(=O)NCC(=O)N2[C@@H]1c1ccc(O)cc1	–
COc1ccc(C(=O)CSc2nc3nc(C)cc(C)c3c(=O)[nH]2)cc1OC	–
SMILES	ID4 binder
N#Cc1ccccc1CSc1nnc(N)n1-c1ccccc1	–
Cc1cc(I)ccc1NC(=O)CN(c1ccc(F)c(Cl)c1)S(C)(=O)=O	–
CCCCCCCC/C=C/CCCCCCCC(=O)NCCc1ccc(O)c(O)c1	–
Cn1c(SCC(=O)Nc2c(F)cc(F)cc2Br)nnc1-c1cccnc1	–
COc1cccc(-c2cnc3c(c2)C(=O)N([C@@H](C)CO)C[C@@H](C)[C@@H](CN(C)Cc2cccnc2)O3)c1	–
CNC[C@H]1Oc2cc(Br)ccc2S(=O)(=O)N([C@H](C)CO)C[C@H]1C	+
COc1ccc(-c2cc(C)nc(SCC(=O)Nc3cccc(Cl)c3Cl)n2)cc1	+
C[C@@H]1CCCCO[C@@H](CN(C)C(=O)c2ccncc2)[C@@H](C)CN([C@@H](C)CO)C(=O)c2cc(NS(=O)(=O)c3ccccc3)ccc2O1	–
O=C(Nc1ccc(S(=O)(=O)NCC2CCCO2)cc1)C1CCCO1 (stereo not given)	–
CC(C)C[C@@H]1NC(=O)[C@@H]2C[C@H](C(=O)O)[C@H](c3cccc(OCCO)c3)N2C1=O	–
O=[N+]([O-])c1cccc(NC(=S)NCCn2cc(Br)cn2)c1	–
Cc1cccc(OCC(=O)Nc2cccc(-c3nc4ccccc4s3)c2)c1C	–
Cc1c(Br)ccc(NC(=O)Cn2cnc3sc4c(c3c2=O)CCCC4)c1C	–
Cc1sc2ncnc(SCC(=O)Nc3ccc(F)cc3)c2c1C	–
COc1ccc(-c2nnc(SCC(=O)Nc3c(F)cc(F)cc3Br)n2C)cc1	–
Cc1occc1C(=O)Nc1sc2c(c1C(=O)NCc1cccnc1)CCCC2	+
Cc1ccc(-n2nnnc2SCC(=O)Nc2ccc(N3CCOCC3)c(Cl)c2)cc1C	–

Screens deposited in PubChem BioAssay by Broad Institute.
